HepG2 viability – counter-screen for TGF-b inhibitors: cytotoxicity in HepG2 cells; 0.76% of 410,000 active; Potency, µM (series often up to 46.1 µM), for the others: at the highest dose activity change, negative = cytotoxicity, actives largely listed as cytotoxic; HepG2 CAGA-GFP viability, ATP luminescence, 18 h; also: potency is read from the fitted curve at half-maximal effect
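HepG2 CAGA-GFP cells (1000/well, DMEM with 1% FBS) received compound, then TGF-beta at 500 pg/mL final, and were incubated 18 hours at 37 degrees C. Viability was read by CellTiter-Glo luminescence. Media-only wells were set as complete cell-killing and DMSO as no toxicity.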
TGFb SMAD3 inh – TGF-b pathway inhibition; Potency, µM (titrated, usually from 46.1 µM), without a hit: at the highest dose activity, negative = inhibition, actives largely listed as inhibitors; HepG2 CAGA-GFP TGF-b/SMAD3 reporter, GFP fluorescence, 18 h; TGF-beta stimulated, 500 pg/mL final; 1.2% of 410,000 active; also: potency is read from the fitted curve at half-maximal effect; % is scaled to controls: 0 for no effect and ±100 for the full control effect; nearly all actives have a fitted effect of over 65% in size
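Inhibition of TGF-beta-driven CAGA-GFP reporter expression in HEPG2 cells is measured by cellular GFP fluorescence after 18 h stimulation with 500 pg/mL recombinant TGF-beta in 1% FBS medium at 37 degrees C.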
TDP1 cell CPT – growth inhibition of DT40 Tdp1-/-;hTDP1 cells with camptothecin (screen for TDP1 inhibitors) | chicken DT40 Tdp1-/-;hTDP1 cells + 20 nM CPT, ATP luminescence, 48 h | Potency, µM (series often up to 46.2 µM), without a hit: top-dose activity change, negative = growth inhibition, actives largely listed as inhibitors | 12% of 420,000 active; also: potency is read from the fitted curve at half-maximal effect; % is scaled to controls: 0 for no effect and ±100 for the full control effect; nearly all actives have a fitted effect of over 55% in size
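Chicken DT40 Tdp1-/- cells stably complemented with human TDP1 were seeded at 400 cells/well in medium containing 20 nM camptothecin, exposed to pin-transferred compounds, and grown at 37 °C for at least 48 hr. Viability was read as ATP luminescence.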
DT40 TDP1 no CPT – qHTS for Inhibitors of human tyrosyl-DNA phosphodiesterase 1 (TDP1): qHTS in cells in absence of CPT; DT40 Tdp1-/- hTDP1 cells, no CPT, ATP luminescence, 48 h; Potency, µM (doses to about 46.2 µM), inactives show at the top dose activity change, negative = growth inhibition, usual class: inhibitors; 15% of 420,000 active; also: potency is read from the fitted curve at half-maximal effect; % is scaled to controls: 0 for no effect and ±100 for the full control effect; nearly all actives have a fitted effect of over 55% in size
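Growth kinetics read by CellTiter-Glo luminescence after ≥48 hr at 37 °C. Cells: DT40 Tdp1-/- stably carrying human TDP1, 400 per well, compound exposure in the absence of CPT (DMSO vehicle).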
IL-1B inflam inh – inhibitors of inflammasome signaling (IL-1 beta secretion). THP-1 LPS/ATP IL-1B secretion, AlphaLISA, 16 h; stronger effect = lower value. activity change, % at 57.5 µM. 4.7% of 360,000 active. AID 743279; in the data active = activity change below about -50%; inconclusive = mostly about -30% to -49%; also: % is scaled to controls: 0 for no effect and ±100 for the full control effect
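THP-1 cells pretreated 1 hr with compounds (up to 57.5 uM final), then stimulated with LPS (250 ng/mL final) plus ATP (1.25 mM final); secreted IL-1B measured by AlphaLISA after 16 hr, decreased signal indicating inhibition.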
TDP1 inh – inhibitors of human tyrosyl-DNA phosphodiesterase TDP1; recombinant TDP1, AlphaScreen DNA substrate cleavage; Potency, µM (series often up to 130 µM), for inactives: at the top dose activity change, negative = inhibition, hits mostly inhibitors; 0.28% of 350,000 active; AID 485290; also: potency is read from the fitted curve at half-maximal effect; % is scaled to controls: 0 for no effect and ±100 for the full control effect; nearly all actives have a fitted effect of over 40% in size
Target sequence (Q9NUW8 whole entry, looked up): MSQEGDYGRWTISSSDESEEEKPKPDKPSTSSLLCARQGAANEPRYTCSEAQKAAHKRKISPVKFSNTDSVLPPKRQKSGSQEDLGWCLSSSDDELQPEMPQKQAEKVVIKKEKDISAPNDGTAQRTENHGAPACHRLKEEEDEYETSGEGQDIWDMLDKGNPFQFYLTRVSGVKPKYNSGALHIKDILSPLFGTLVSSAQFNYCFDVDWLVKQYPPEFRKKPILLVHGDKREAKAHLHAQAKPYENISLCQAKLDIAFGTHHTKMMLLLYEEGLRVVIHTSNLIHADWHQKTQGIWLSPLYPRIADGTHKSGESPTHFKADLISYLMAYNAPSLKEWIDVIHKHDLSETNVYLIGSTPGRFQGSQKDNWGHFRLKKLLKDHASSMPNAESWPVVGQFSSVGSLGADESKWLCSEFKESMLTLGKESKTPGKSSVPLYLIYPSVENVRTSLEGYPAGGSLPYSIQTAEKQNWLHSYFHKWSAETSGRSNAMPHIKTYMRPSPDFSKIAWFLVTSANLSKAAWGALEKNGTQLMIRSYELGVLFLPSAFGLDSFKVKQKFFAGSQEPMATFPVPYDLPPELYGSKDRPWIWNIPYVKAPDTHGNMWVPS
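E. coli-derived human Tdp1, 1 nM final. Cpd preinc 15 min RT; substrate 15 nM final, 5 min RT; AS bead mix 10 ug/ml final, 10 min RT. Signal loss = tyrosine-FITC cleavage. No-enzyme wells = max signal.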
* hit, by the source's call; i = inactive; ? = inconclusive; . = no result shown; [ ] = dose if it differs, or a comment. Shown are actives, neighbours in structure and some others; about 19% of the full set was active somewhere. Unless noted, calls follow the shape of the dose curve; as a rule, active = well fitted curve in the direction sought with a large enough effect; inconclusive = small, poorly fitted or top-dose-only effect, or another doubt; inactive = no such curve, though single readings can be large; an effect the other way counts as inactive or inconclusive.

SMILES	HepG2 viability	TGFb SMAD3 inh	TDP1 cell CPT	DT40 TDP1 no CPT	IL-1B inflam inh	TDP1 inh
O=C(N/N=C/C=C/c1ccco1)c1ccccc1Cl	-14%	-28%	?	16µM*	-10	4%
CN(C)c1ccc(-c2nc(N(C)C)c3ccccc3n2)cc1	.	.	?	23µM*	.	10%[56.1 µM]
COc1ccc(C=C(C(=O)c2ccccc2)c2ccccc2)cc1	-7%	-3%	?	?	6	.
Cc1cccn2c(=O)c(C(=O)N3CCN(c4ccccc4F)CC3)cnc12	-6%	0%	-15%	-16%	.	5%
Cc1ccc2oc(=O)c3cc(C(=O)NCCCOC(C)C)sc3c2c1	8%	-23%	10%	-24%	.	1%
CCOC(=O)N1CCC(NC(=O)c2ccc3c(c2)N(Cc2ccc(C)cc2)CCS3)CC1	2%	4%	21µM*	21µM*	24	4%
COc1ccc(F)cc1S(=O)(=O)Nc1ccc2c(c1)CCCN2C(=O)c1cccs1	-8%	?	?	18µM*	.	-4%
COc1ccc(CCn2c(=O)c3cccnc3n(CC(=O)Nc3ccc(C)cc3C)c2=O)cc1OC	-11%	-9%	?	?	.	0%
Cc1nnc2sc(-c3ccc(NC(=O)CSc4ccc(Cl)cc4)cc3)nn12	-25%	-3%	-22%	-15%	?	-8%
O=C(C1CC1)N1CCN(c2nc3ccc(F)cc3s2)CC1	-14%	-17%	?	?	.	3%
COc1cccc(-c2cnc3c(NC(C)=O)cc(-c4cccc(C(=O)NCCO)c4)cn23)c1	-15%	7%	16µM*	?	-10	.
COCCOC(=O)c1ccccc1C(=O)OCCOC	.	.	.	.	.	3%
CCCCN1/C(=C/c2cccc[n+]2C)Sc2cc(NC(C)=O)ccc21	-17%	-4%	-5%	-14%	8	.
O=C(/C=C/NNC(=O)c1ccccc1O)c1ccccc1	-20%	-23%	?	16µM*	-3	.
OCC(Cc1ccccc1)NCc1ccccc1C(F)(F)F (stereo not given)	2%	16%	-14%	-20%	-12	3%
COc1ccccc1/C=C/C(=O)c1ccccc1	-57%	?	?	13µM*	-18	3%
O=C(Cn1ccn(-c2ccc(F)cc2)c(=O)c1=O)NCCc1ccccc1	-27%	-3%	0%	1%	.	3%
CN(C)S(=O)(=O)N1CCC(Oc2cccc(C(=O)NC3CCCCCC3)c2)CC1	-30%	-10%	18µM*	15µM*	1	0%
Cc1ccc2[nH]c(=O)c(CN(Cc3ccccc3)Cc3nnnn3Cc3ccco3)cc2c1	0%	10%	8.9µM*	?	.	2%
O=C(Nc1ccc(C(=O)OC2CCCCC2)cc1)c1ccncc1	-35%	-5%	?	?	-6	2%
COC(=O)C1=C(C)N(CC2CC2)C(=NCc2cccc(Cl)c2)N[C@H]1c1ccccc1	-34%	?	16µM*	?	-62*	.
COc1ccc(Cc2nc3ccc(C(=O)NCCc4ncccc4C)cc3o2)cc1OC	-28%	-3%	21µM*	23µM*	-5	.
COc1ccc(CCNS(=O)(=O)CCNC(=O)c2ccc3c(c2)OCO3)cc1	-14%	9%	-4%	?	-8	-1%
COc1ccccc1C(=O)Nn1c(C2CCC2)nc2ccccc2c1=O	-10%	-4%	13µM*	?	9	5%
Cc1ccc(OCCn2c(-c3ccc(Br)cc3)nc3ccccc3c2=O)cc1C	-4%	-5%	?	?	.	.
SMILES	HepG2 viability	TGFb SMAD3 inh	TDP1 cell CPT	DT40 TDP1 no CPT	IL-1B inflam inh	TDP1 inh
COc1ccc(Nc2nc3ccccc3n3cnnc23)cc1Cl	-5%	0%	?	-24%	8	.
CCc1ccc(-n2c(=O)c3c(C)c(C(=O)N(C)C)sc3n(Cc3ccccc3F)c2=O)cc1	-13%	0%	-5%	-25%	.	0%
C=CCn1c(C)cc(C(=O)CN2NS(=O)(=O)c3ccccc3C2=O)c1C	-11%	?	4.6µM*	3.7µM*	88	7%
COC(=O)COc1cccc(NC(=O)c2ccc(C)cc2)c1	-29%	-19%	-15%	-15%	-3	0%
O=C(CSc1cc(Cl)ccc1Cl)Nc1ccc(N2CCOCC2)cc1	7%	10%	?	?	-1	7%
Cc1ccccc1/C=C/c1nc2ccccc2c(=O)n1Cc1ccccc1	-2%	2%	2%	-2%	-3	0%
CC1=C(CC(=O)c2ccccc2)C(=O)c2ccccc2C1=O	6.3µM*	6.3µM*	8.2µM*	12µM*	42	12%
O=C(Cc1ccsc1)NCC(=O)Nc1ccc(F)c(F)c1	0%	4%	3%	18%	13	5%
CC(C)(C)c1ccc(OCc2ccc(C(=O)N/N=C/c3ccc([N+](=O)[O-])cc3)o2)cc1	-29%	-17%	18µM*	21µM*	-18	6%
C=CCC1CCCC(=O)N2CCCC12 (stereo not given)	0%	-1%	-15%	-8%	21	0%[56.1 µM]
COc1ccc2[nH]cc(CCNc3cc(-c4ccccc4C)ncn3)c2c1	.	.	9.2µM*	16µM*	.	.
NC(=O)c1c(NC(=O)c2c(F)cccc2F)sc2c1CCN(Cc1ccccc1)C2	-36%	29%	?	16µM*	-8	.
COC(=O)c1ccc(NC(=O)CSc2nnc3c4ccccc4n(C(C)C)c3n2)cc1	-15%	4%	.	.	.	-1%
CSc1nc(=S)cc(C)[nH]1	-10%	-17%	18µM*	?	13	0%
CCn1c2ccccc2c2cc(/C=N/O)ccc21	-28%	?	?	?	-12	0%
O=C(O)c1ccc(Cl)c(S(=O)(=O)Nc2ccccc2Cc2ccccc2)c1	-3%	23%	-3%	4%	6	-1%
O=C(CCN1N=C(c2ccccc2)CCC1=O)NCCc1ccc(Cl)cc1	-15%	?	?	?	.	-2%
CC(=O)c1ccc(NC(=O)Cn2cc3c(n2)CCCC3)cc1	-1%	-1%	-9%	0%	.	3%
